This passage reports Potency and outcome results from PubChem BioAssay (NCATS).

Assay [1] is described as follows: qHTS assay for measurement of the activity of small molecule inhibitors on Zika virus induced Caspase-3 activity in human iPSC derived neural progenitor cells (hNPCs) (AID 1224857). Further: nearly all actives have a fitted effect of over 65% in size. Further: potency means the concentration at half of the fitted maximal effect. In a few lines:
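In medium with heparin 2 ug/ml and cyclopamine 2 uM, hNPCs (350 cells/well) received compound for one hour and then Zika virus at 2 FFU/cell; caspase activity was measured by Caspase-Glo 3/7 luminescence 6 h post-infection.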
(In general: Quantitative high-throughput screening tests each substance at several concentrations.)

Assay [2] in a line: NS1 protein of Zika virus - qHTS assay to identify small molecule inhibitors in human HEK 293 cells (AID 1347053). Further: series mostly up to about 46 µM; nearly all actives have a fitted effect of over 55% in size. In a few lines: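 Read-out is a two-antibody TR-FRET for ZIKV NS1, normalized between uninfected cells and infected cells. Compound added 1 h before MR766 infection at MOI 0.5; human HEK 293 cells incubated 24 h, 37 C.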
Assay [3] deals with T1, Tyrosine-protein phosphatase non-receptor type substrate 1 (Homo sapiens) + Leukocyte surface antigen CD47 (Homo sapiens) (UniProt P78324+Q08722). In words: CD47-SIRPalpha protein protein interaction - LANCE assay qHTS validation (AID 1347057; active means well fitted curve in the direction sought with a large enough effect in the signal ratio, with a control signal flat, not every such curve was filed as active; the % refers to the signal ratio; further: series mostly up to about 38 µM). In a few lines:
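Inhibition of soluble CD47/SIRPalpha ectodomain association by titrated compounds, measured as 665/615 nm time-resolved FRET ratio after sequential 30 min room-temperature incubations.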
On the technique in general: TR-FRET usually uses a lanthanide donor and a delayed reading to cut background.

The target of assay [4] is T1, Tyrosine-protein phosphatase non-receptor type substrate 1 (Homo sapiens) + Leukocyte surface antigen CD47 (Homo sapiens). In words: CD47-SIRPalpha protein protein interaction - HTRF assay qHTS validation (AID 1347058; active means well fitted curve in the direction sought with a large enough effect in the signal ratio, not every such curve was filed as active; the % refers to the signal ratio; further: series mostly up to about 38 µM). In a few lines:
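Soluble extracellular domains (6His-CD47, Avi-tag-biotinylated SIRPalpha) in PBS pH 7.4 with 0.05% IGEPAL CA-630. Compounds were preincubated 30 min at RT with CD47 and anti-His-Eu, then SIRPalpha and SAV-XL665 were added. TR-FRET 665/615 ratio.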

For assay [5] the target is unchanged. In words: CD47-SIRPalpha protein protein interaction - Alpha assay qHTS validation (AID 1347059).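 Further: bead proximity luminescence from CD47 binding SIRPalpha after compound preincubation with SIRPalpha.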 The method in brief: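 In PBS (pH 7.4) with 0.05% IGEPAL CA-630, compound is preincubated with biotin-Avi-SIRPalpha ectodomain before His-CD47 ectodomain and affinity beads are added. Light-protected room-temperature incubations; AlphaScreen readout.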
Assay [6] addresses Atrial natriuretic peptide receptor 1 (Homo sapiens) (UniProt P16066). The assay is described as follows: Natriuretic polypeptide receptor (hNpr1) antagonism - Pilot screen (AID 1347049; calls by dose curve;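 further: HEK293 cells with hNpr1 and GloSensor cGMP luciferase stimulated by 0.1 nM hNppA; agonist-evoked cGMP luminescence read 20 min after hNppA addition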; further: potency means the concentration at half of the fitted maximal effect). The method in brief:
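Cells expressing receptor plus cGMP biosensor are seeded and incubated overnight at 37C, then loaded with GloSensor reagent (2% final) at room temperature for 2 h. Library compounds go on for 30 min. A pre-read precedes agonist (hNppA, 0.1 nM final) and a 20-min readout.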

In assay [7] the target is Atrial natriuretic peptide receptor 2 (Homo sapiens) (UniProt P20594). The assay is described as follows: Natriuretic polypeptide receptor (hNpr2) antagonism - Pilot subtype selectivity assay (AID 1347050; calls by dose curve; further: potency means the concentration at half of the fitted maximal effect). The method in brief:
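Read-out: GloSensor luminescence (CCD imager), baseline vs post-stimulation. HEK293 cells expressing hNpr2; compounds pre-incubated 30-50 min at ambient temperature; hNppC 1 nM final, 20 min.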

The target in assay [8] is Parathyroid hormone/parathyroid hormone-related peptide receptor (Homo sapiens) (UniProt Q03431). The assay is described as follows: qHTS for PTHR1 Agonists: Optimization Screen against the NCGC LOPAC library (AID 1347079).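 Further: GloSensor cAMP luminescence in HEK-293 GP2 cells expressing human PTHR1 with IBMX.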 In a few lines:
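Signal increase flags agonism. GP2 cells, derived from HEK-293, express human PTHR1 and a GloSensor cAMP construct.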

The nature of assay [9]: P-glycoprotein substrates identified in KB-8-5-11 adenocarcinoma cell line, qHTS therapeutic library screen (AID 1346987). Further: series mostly up to about 44 µM; nearly all actives have a fitted effect of over 65% in size. The method in brief:
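In this qHTS, P-gp-rich KB-8-5-11 cells received library compounds across a concentration range. Viability was quantified by luminescence after 72 h at 37 degree C.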

A short description of assay [10]: qHTS of pediatric cancer cell lines to identify multiple opportunities for drug repurposing: Primary screen for TC32 cells (AID 1347089). Further: nearly all actives have a fitted effect of over 60% in size. The method in brief:
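TC32 cells, 500-1,000/well in growth medium, compound-treated 48 h at 37 °C; viability from CellTiter-Glo luminescence. Primary screen: MIPE 11-point (0.78 nM–46 µM final), NPC 8-point (0.59 nM–46 µM final); confirmatory at 11-point dilutions.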

A short description of assay [11]: qHTS of pediatric cancer cell lines to identify multiple opportunities for drug repurposing: Primary screen for DAOY cells (AID 1347090). Further: series mostly up to about 46 µM; nearly all actives have a fitted effect of over 55% in size. In a few lines:
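Eight- or eleven-point concentration series, 48 h treatment at 37 degrees C in growth media; readout CellTiter-Glo luminescence. Potency and efficacy were taken from the concentration-response curves.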

Assay [12] can be described thus: Natriuretic polypeptide receptor (hNpr1) antagonism - Pilot counterscreen GloSensor control cell line (AID 1347045; calls by dose curve; further: potency means the concentration at half of the fitted maximal effect). The method in brief: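 HEK293 cGMP-sensor cells; 2% GloSensor reagent 2 h RT; LOPAC compounds in 1:5 titrations 30-50 min; 50 uM SNP 20 min; luminescence pre-read and post-read.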
In general terms: A counterscreen serves to expose hits that act by an unwanted route or on another target.

Results filed as inconclusive are left out. Active and inactive are the calls of the source. Unless noted, the call rests on the fitted dose curve; in most records, active means well fitted curve in the direction sought with a large enough effect; inconclusive means small, poorly fitted or top-dose-only effect, or another doubt; inactive means no such curve, though single readings can be large; an effect the other way counts as inactive or inconclusive.

Atrial natriuretic peptide receptor 1 (Homo sapiens), sequence (P16066 whole entry, looked up): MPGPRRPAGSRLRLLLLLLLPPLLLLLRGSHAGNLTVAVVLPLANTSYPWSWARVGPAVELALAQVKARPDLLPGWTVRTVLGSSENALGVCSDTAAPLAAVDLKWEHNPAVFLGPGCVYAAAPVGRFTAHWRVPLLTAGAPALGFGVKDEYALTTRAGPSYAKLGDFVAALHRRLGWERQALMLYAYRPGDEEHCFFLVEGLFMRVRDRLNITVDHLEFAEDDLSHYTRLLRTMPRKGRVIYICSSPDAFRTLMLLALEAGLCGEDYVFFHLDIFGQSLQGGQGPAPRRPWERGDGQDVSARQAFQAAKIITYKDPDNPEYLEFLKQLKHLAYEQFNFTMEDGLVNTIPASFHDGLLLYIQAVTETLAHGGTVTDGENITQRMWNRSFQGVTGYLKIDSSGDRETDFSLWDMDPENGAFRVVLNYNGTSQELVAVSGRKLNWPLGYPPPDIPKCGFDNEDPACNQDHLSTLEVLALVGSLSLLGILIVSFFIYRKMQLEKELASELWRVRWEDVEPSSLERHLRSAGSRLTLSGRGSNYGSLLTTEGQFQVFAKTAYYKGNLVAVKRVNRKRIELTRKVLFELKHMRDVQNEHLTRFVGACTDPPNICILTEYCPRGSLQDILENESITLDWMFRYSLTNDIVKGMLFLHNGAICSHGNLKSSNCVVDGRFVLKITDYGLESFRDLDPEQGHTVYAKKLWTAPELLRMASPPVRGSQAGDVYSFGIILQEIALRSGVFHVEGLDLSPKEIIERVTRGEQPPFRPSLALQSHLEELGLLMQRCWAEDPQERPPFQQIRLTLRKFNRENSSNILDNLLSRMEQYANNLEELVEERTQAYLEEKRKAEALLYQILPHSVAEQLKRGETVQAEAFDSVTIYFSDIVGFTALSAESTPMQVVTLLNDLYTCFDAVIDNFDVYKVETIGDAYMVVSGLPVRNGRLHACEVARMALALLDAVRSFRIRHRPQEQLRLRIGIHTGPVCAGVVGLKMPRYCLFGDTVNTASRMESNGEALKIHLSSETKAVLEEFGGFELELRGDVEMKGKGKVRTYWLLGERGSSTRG
Atrial natriuretic peptide receptor 2 (Homo sapiens), sequence (P20594 whole entry, looked up): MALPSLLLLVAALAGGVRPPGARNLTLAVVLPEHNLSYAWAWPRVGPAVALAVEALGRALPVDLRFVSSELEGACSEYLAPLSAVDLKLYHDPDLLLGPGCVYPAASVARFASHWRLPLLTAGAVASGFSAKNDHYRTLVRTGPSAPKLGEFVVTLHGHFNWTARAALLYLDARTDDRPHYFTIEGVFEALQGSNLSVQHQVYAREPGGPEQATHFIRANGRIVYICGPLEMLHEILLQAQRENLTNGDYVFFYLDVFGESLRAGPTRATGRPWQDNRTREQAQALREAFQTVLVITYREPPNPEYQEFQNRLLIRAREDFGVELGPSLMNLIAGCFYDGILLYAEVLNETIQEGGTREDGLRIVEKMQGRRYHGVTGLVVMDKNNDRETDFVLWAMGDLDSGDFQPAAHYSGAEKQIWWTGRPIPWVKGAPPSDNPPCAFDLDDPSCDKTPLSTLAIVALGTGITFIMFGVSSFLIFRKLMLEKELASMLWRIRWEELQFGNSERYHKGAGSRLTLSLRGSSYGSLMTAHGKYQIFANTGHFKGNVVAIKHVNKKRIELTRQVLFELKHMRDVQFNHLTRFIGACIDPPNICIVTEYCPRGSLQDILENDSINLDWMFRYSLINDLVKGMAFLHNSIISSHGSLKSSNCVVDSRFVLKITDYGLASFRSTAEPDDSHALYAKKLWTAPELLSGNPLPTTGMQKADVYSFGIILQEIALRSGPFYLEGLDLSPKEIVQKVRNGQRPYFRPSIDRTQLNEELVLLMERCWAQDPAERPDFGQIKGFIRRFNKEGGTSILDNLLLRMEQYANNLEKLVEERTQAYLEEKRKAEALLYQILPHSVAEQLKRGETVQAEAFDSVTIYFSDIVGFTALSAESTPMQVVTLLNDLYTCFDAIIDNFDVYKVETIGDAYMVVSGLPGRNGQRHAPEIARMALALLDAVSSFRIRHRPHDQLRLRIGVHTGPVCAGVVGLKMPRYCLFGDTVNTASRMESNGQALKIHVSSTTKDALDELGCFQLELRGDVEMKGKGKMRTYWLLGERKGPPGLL
T1 sequence (P78324 whole entry, looked up, the tested form may be a part): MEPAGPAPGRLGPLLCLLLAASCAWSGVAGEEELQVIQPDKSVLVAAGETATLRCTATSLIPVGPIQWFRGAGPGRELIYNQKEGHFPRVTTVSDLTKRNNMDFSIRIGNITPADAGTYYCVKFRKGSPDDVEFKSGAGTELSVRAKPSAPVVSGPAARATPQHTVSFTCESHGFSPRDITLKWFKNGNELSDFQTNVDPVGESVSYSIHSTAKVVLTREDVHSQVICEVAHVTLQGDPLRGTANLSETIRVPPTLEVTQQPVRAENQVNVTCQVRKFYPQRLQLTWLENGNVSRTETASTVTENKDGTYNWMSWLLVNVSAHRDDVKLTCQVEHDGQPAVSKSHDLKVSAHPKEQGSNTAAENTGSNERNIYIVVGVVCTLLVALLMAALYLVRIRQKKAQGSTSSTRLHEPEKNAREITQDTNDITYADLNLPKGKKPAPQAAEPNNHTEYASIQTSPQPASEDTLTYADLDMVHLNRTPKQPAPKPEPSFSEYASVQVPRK
T1 sequence (Q08722 whole entry, looked up, the tested form may be a part): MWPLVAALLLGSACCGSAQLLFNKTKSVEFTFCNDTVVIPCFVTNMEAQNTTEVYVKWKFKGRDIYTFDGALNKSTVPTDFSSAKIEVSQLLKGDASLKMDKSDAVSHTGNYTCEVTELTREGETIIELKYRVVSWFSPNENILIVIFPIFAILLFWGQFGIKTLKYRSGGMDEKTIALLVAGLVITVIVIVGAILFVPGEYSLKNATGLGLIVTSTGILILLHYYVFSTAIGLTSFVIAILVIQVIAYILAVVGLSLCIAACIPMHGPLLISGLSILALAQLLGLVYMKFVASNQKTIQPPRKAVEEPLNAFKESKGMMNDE
Parathyroid hormone/parathyroid hormone-related peptide receptor (Homo sapiens), sequence (Q03431 whole entry, looked up): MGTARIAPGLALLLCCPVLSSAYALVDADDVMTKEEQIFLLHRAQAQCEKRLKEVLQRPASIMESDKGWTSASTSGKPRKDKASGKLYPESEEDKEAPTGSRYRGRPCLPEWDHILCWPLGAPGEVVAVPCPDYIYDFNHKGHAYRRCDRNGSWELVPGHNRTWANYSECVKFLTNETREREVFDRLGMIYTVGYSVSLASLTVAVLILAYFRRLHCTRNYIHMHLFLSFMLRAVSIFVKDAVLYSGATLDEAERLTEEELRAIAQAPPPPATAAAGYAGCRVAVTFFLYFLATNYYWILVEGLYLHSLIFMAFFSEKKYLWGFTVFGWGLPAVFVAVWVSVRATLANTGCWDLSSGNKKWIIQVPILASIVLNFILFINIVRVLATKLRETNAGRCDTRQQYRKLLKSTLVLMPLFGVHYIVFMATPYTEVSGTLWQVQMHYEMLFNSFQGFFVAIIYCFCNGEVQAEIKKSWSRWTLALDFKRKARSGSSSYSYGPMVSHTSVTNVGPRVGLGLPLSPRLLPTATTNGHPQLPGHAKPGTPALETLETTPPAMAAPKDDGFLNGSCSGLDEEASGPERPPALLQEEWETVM

For the compound `CC[C@H]1OC(=O)[C@H](C)[C@@H](O[C@H]2C[C@@](C)(OC)[C@@H](O)[C@H](C)O2)[C@H](C)[C@@H](O[C@@H]2O[C@H](C)C[C@H](NC)[C@H]2O)[C@](C)(O)C[C@@H](C)CN(C)[C@H](C)[C@@H](O)[C@]1(C)O`, the Potency entry in assay [1], in [2], in assay [3] and in assay [5] was “inactive” in each case. Further, the outcome in assay [4] was inactive.
As for `CC(C)NC[C@@H](O)c1ccc(O)c(O)c1`, the Potency result in assay [1], in [6], in assay [7], in assay [2], in [3] and in assay [5] was “inactive” throughout. Besides, the Potency result in assay [8] is “inactive”.
Turning to `Nc1nc2ccc(Cl)cc2n2c(-c3ccccc3)nnc12`, the Potency entry in [1], in [2], in [3] and in [5] was “inactive” in each case. Further, in assay [4], the result was inactive.
Regarding `N=C(N)N`, the Potency entry in assay [1], in assay [9], in [2], in assay [10] and in assay [11] was “inactive” throughout.
With `CN[C@H](CC(C)C)C(=O)N[C@H]1C(=O)N[C@@H](CC(N)=O)C(=O)N[C@H]2C(=O)N[C@H]3C(=O)N[C@H](C(=O)N[C@H](C(=O)O)c4cc(O)cc(O)c4-c4cc3ccc4O)[C@H](O)c3ccc(c(Cl)c3)Oc3cc2cc(c3O[C@@H]2O[C@H](CO)[C@@H](O)[C@H](O)[C@H]2O[C@H]2C[C@](C)(N)[C@H](O)[C@H](C)O2)Oc2ccc(cc2Cl)[C@H]1O`, the Potency result in assay [1], in assay [2], in [3] and in [5] was “inactive” in each case. For the same compound, the result in assay [4] was inactive.
As for `Nc1nc2c(ncn2[C@@H]2O[C@H](CO)[C@@H](O)[C@@H]2O)c(=O)[nH]1`, the Potency entry in assay [1], in assay [2], in [3] and in assay [5] was “inactive” throughout. The result in assay [4] was inactive.
Regarding `O=C(Nc1cccc(C(=O)Nc2ccc(S(=O)(=O)O)c3cc(S(=O)(=O)O)cc(S(=O)(=O)O)c23)c1)Nc1cccc(C(=O)Nc2ccc(S(=O)(=O)O)c3cc(S(=O)(=O)O)cc(S(=O)(=O)O)c23)c1`, the Potency result in assay [1], in assay [12], in assay [6], in assay [7], in assay [2] and in assay [3] was “inactive” throughout. In addition, in assay [8], the Potency result was “inactive”.
As to `CCNC(=O)[C@H]1O[C@@H](n2cnc3c(N)nc(NCCc4ccc(CCC(=O)O)cc4)nc32)[C@H](O)C1O` (stereo not given in full), the Potency entry in [1], in assay [2], in assay [3] and in assay [5] was “inactive” each time. Also, the result in assay [4] was inactive.
As for `CC[C@H]1OC(=O)[C@H](C)C(O[C@H]2C[C@@](C)(OC)[C@@H](O)[C@H](C)O2)[C@H](C)[C@@H](OC2O[C@H](C)C[C@H](N(C)C)[C@H]2O)[C@](C)(O)C[C@@H](C)CN(C)[C@H](C)[C@@H](O)[C@]1(C)O` (stereo not given in full), the Potency result in assay [1], in assay [2], in [3] and in assay [5] was “inactive” throughout. For the same compound, in assay [4], the outcome was inactive.
For the compound `Cc1ccc(O)c(N=Nc2ccccc2)n1`, the Potency is 0.891 µM (active) in [1], 7.36 µM (active) in [12], 16.9 µM (active) in assay [6] and 10.4 µM (active) in [7]. The Potency result in assay [3] and in assay [8] was “inactive” throughout.
In the case of `Brc1cc2c(cc1[C@H]1Nc3ccccc3[C@H]3C=CC[C@H]31)OCO2`, the Potency entry in assay [1], in assay [2], in [3] and in assay [5] was “inactive” throughout. Besides, the outcome in [4] was inactive.
On to `CCCC(CCC)C(=O)OC1CC2CCC(C1)[N+]2(C)C` (stereo not given), for which the Potency entry in assay [1], in assay [2], in [3] and in assay [5] was “inactive” each time. For the same compound, the result in assay [4] was inactive.
With `CCCCCCCCCCCCCCCCCCN(CCCCCCCCCCCCCCCCCC)CCCN(CCO)CCO`, the Potency result in assay [1], in assay [2], in [3] and in [5] was “inactive” in each case. Besides, the result in [4] was inactive.
For `COc1ccc(Br)cc1S(=O)(=O)NC(=O)/C=C/c1ccccc1Cc1ccc2ccccc2c1`, the Potency result in [1], in [2], in assay [3] and in assay [5] was “inactive” in each case. Besides, the result in assay [4] was inactive.
Consider `O=C(CCSCc1ccco1)NNC(=O)N1Cc2ccccc2Oc2ccc(Cl)cc21`, for which the Potency entry in assay [1], in assay [2], in assay [3] and in [5] was “inactive” in each case. Also, the result in [4] was inactive.
Regarding `Oc1cc(O)cc(/C=C/c2ccc(O)c(O)c2)c1`, the Potency was 7.94 µM (active) in assay [1] and 11.7 µM (active) in assay [12]. Also, the Potency entry in [2], in assay [3] and in [8] was “inactive” in each case.
